14 compounds from ChEMBL document CHEMBL4296182, “CO-ADD screening of NIH NCI Diversity Set V” can be followed below.

Molecules are shown by their SMILES. The campaign covered roughly 23,000 compounds. About 30 (0.1%) showed an effect of 50% or more. For the sample, strong results were picked, then their nearest neighbours and some compounds at random. Entries with a potency or affinity are not part of this list.

The test system of this assay is Pseudomonas aeruginosa. Conditions: Concentration 20 uM; ASSAY_TEST Inhibition of Bacterial Growth; detection method Absorption (OD600); MEDIA CAMHB; plate type 384well; NBS; CORNING #3640; time 18 hr.
Regarding `Oc1ccnc2c(Cl)cccc12`, the Inhibition (as a rule, the drop in the measured response relative to a control, in per cent) is recorded as -8.65%. To `OCc1ncccc1O` belongs 3.5%. On to `Oc1ccc2ccccc2c1/N=N/c1ccc(F)cc1`, for which the Inhibition stood at 0.71%. `O=[N+]([O-])c1cccc(/C=C/c2ccccn2)c1`: the Inhibition was determined as 19.15%. Take `CSc1nc(S)c2[nH]c(S)nc2n1`: the Inhibition turned out to be 6.05%. Regarding `Cc1ccc(/N=N/c2ccc(N)cc2C)c(S(N)(=O)=O)c1`, the Inhibition is reported as -1.43%. In the case of `COc1ccc(/C(C#N)=C/c2cccnc2)cc1`, the Inhibition turned out to be 11.13%. In the case of `C=CCC(CC)C(=O)NC(=O)N1CCCc2ccccc21` (centres undefined) it was -1.54%; in that of `C=C1S/C(=N\c2c(C)cccc2Cl)N(C(=O)c2sc3ccccc3c2Cl)C12CCCCC2`, -6.03%. Turning to `COC1OC(CO)C(N=C(C)C)C1O` (centres undefined), the Inhibition was -2.66%.

Regarding `c1ccc(Nc2cccc3c(Nc4ccccc4)cccc23)cc1`, the Inhibition was determined as 21.7%. On to `O=C(Nc1cccnc1)c1cccc([N+](=O)[O-])c1`, for which the Inhibition was 8.42%. To `COC1OC(O)C(NC(=O)C(F)(F)F)CC1O` (centres undefined) belongs 6.88%; to `O=C1CSCc2nc3ccccc3n21`, 23.81%.
